# From PubChem BioAssay (NCATS)
# Records with an inconclusive call do not appear. Entries that show only a call come without a potency. Activity calls are given as the source filed them. Unless noted, the call rests on the fitted dose curve; in most records, active means well fitted curve in the direction sought with a large enough effect; inconclusive means small, poorly fitted or top-dose-only effect, or another doubt; inactive means no such curve, though single readings can be large; an effect the other way counts as inactive or inconclusive.
# Assays:
# [1] = molecular target: Calcium and integrin-binding protein 1 (Homo sapiens) (UniProt Q99828); test: Primary qHTS for Identification of Calcium Integrin Binding Protein 1 (CIB1) Competitor (AID 1508620);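 further: GST tagged CIB1 binding a fluorescein labelled alphaIIb integrin peptide tracer; top concentration of the series differs between compounds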
# Chain of Calcium and integrin-binding protein 1 (Homo sapiens) (Q99828 whole entry, looked up): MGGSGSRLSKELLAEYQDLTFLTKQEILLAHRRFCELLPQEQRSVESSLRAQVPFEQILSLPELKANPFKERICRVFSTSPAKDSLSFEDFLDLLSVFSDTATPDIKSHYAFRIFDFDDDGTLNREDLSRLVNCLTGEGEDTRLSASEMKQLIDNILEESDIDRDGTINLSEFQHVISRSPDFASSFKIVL
# In short: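 Fluorescence polarization competition: CIB1-GST (1 uM final) preincubated with compound 15 min at room temperature, then FITC-labeled alphaIIb peptide (100 nM final) added for another 15 min. Polarization read at Ex 480/Em 540.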
# [2] = Primary qHTS for inhibitors of nuclear receptor binding SET domain protein 2 (NSD2) in an isogenic RCH-ACV NSD2 p.E1099K mutant (9B) (AID 1645876); further: potency means the concentration at half of the fitted maximal effect; nearly all actives have a fitted effect of over 70% in size
# [3] = Primary qHTS for inhibitors of nuclear receptor binding SET domain protein 2 (NSD2) in an RCH-ACV wild type WT cells (2C) (AID 1645877); further: potency means the concentration at half of the fitted maximal effect; nearly all actives have a fitted effect of over 70% in size
# [4] = molecular target: Cytochrome P450 2C9 (Homo sapiens) (UniProt P11712); test: Cytochrome P450 family 2 subfamily C member 9 (CYP2C9) small molecule antagonists: luciferase biochemical (cell-free) qHTS assay (AID 1645842; active means well fitted curve in the direction sought with a large enough effect in the repeat runs; an effect the other way counts as inactive or inconclusive; further: nearly all actives have a fitted effect of over 55% in size)
# Chain of Cytochrome P450 2C9 (Homo sapiens) (P11712 whole entry, looked up): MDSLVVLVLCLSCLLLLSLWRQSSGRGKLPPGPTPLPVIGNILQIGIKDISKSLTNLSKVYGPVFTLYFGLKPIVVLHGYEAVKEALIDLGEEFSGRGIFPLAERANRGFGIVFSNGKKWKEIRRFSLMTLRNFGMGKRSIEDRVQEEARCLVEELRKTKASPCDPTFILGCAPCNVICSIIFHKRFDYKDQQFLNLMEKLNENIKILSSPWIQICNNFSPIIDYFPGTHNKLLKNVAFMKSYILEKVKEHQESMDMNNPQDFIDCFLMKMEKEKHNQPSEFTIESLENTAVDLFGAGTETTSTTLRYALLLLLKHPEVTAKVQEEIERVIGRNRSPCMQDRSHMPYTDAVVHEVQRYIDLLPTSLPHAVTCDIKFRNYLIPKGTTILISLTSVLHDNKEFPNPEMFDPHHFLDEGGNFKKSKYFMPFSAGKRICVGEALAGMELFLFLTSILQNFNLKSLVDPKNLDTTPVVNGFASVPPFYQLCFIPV
# In short: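 Luminescence, after 20 min with luciferin detection reagent, reflected CYP2C9 turnover during a 1 h NADPH-driven reaction at 37C. Enzyme-substrate mix contained 0.4% bovine serum albumin and was preincubated with compound 10 min at room temperature.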
# [5] = molecular target: Catechol O-methyltransferase (Homo sapiens) (UniProt P21964); test: Confirmatory Screen for Target Class Profiling of Small Molecule Inhibitors of Methyltransferases (AID 1745852; calls by dose curve; further: potency means the concentration at half of the fitted maximal effect); settings: MTase-Glo luminescence, SAH detection, recombinant enzyme; measured here: COMT max response; stronger effect = lower value
# Chain of Catechol O-methyltransferase (Homo sapiens) (P21964 whole entry, looked up): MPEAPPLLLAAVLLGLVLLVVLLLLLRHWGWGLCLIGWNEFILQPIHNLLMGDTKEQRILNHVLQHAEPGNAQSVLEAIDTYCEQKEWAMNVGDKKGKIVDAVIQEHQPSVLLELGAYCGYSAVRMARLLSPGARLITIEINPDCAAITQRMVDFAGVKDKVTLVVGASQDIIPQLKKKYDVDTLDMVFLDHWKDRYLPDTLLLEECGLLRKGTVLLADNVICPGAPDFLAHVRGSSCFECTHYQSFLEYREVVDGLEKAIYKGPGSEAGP
# [6] = molecular target: Guanidinoacetate N-methyltransferase (Homo sapiens) (UniProt Q14353); test: as above; settings: MTase-Glo luminescence, SAH detection, recombinant enzyme; activity change, negative = inhibition: at 57.3 µM (top of the series)
# [7] = molecular target: Nicotinamide N-methyltransferase (Homo sapiens) (UniProt P40261); test: as above; settings: MTase-Glo luminescence, SAH detection, recombinant enzyme; measured here: NNMT max response; stronger effect = lower value
# Chain of Nicotinamide N-methyltransferase (Homo sapiens) (P40261 whole entry, looked up): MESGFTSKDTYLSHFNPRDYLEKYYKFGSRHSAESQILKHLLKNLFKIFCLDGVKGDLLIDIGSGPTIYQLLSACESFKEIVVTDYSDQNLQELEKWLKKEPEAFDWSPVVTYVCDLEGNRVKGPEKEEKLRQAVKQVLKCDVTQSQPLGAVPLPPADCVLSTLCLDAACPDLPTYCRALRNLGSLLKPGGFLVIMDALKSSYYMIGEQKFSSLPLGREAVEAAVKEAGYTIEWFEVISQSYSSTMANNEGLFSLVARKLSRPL
# [8] = molecular target: Phenylethanolamine N-methyltransferase (Homo sapiens) (UniProt P11086); test: as above; settings: MTase-Glo luminescence, SAH detection, recombinant enzyme; measured here: PNMT max response; stronger effect = lower value
# Chain of Phenylethanolamine N-methyltransferase (Homo sapiens) (P11086 whole entry, looked up): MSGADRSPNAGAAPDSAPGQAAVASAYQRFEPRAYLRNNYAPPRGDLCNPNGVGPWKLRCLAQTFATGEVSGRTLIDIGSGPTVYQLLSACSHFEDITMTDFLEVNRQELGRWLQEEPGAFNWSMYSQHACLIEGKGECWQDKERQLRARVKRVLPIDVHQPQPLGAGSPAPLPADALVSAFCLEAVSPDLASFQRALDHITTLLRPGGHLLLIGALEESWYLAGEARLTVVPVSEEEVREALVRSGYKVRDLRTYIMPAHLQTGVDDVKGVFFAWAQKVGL
# [9] = molecular target: Calcium and integrin-binding protein 1 (Homo sapiens) (UniProt Q99828); test: Validation qHTS for Identification of Calcium Integrin Binding protein 1 (CIB1) Competitor (AID 1508618)
# In short: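 CIB1-GST (1 uM final) incubated 15 min at room temperature with compounds (up to 114 uM), then FITC-labelled alphaIIb peptide (100 nM) added. FP read (Ex 480/Em 540) after 15 min, pH 7.4 buffer containing 5 mM CaCl2.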
# [10] = Primary qHTS for small molecule stabilizers of the endoplasmic reticulum resident proteome: Secreted ER Calcium Modulated Protein (SERCaMP) assay (AID 1508630)
# In short: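 GLuc-SERCaMP-expressing SH-SY5Y cells, pretreated 16 h with compound, are challenged with thapsigargin to empty ER calcium stores; after 4 h, coelenterazine is added directly to the medium and luminescence is imaged.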
# Papain (Carica papaya) = Papain (Carica papaya) (UniProt P00784); test: Primary qHTS assay for inhibitors of the protease papain (AID 1645873);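 further: papain turnover of Z-FR-AMC read as the AMC fluorescence gain over 10 min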
# Chain of Papain (Carica papaya) (P00784 whole entry, looked up): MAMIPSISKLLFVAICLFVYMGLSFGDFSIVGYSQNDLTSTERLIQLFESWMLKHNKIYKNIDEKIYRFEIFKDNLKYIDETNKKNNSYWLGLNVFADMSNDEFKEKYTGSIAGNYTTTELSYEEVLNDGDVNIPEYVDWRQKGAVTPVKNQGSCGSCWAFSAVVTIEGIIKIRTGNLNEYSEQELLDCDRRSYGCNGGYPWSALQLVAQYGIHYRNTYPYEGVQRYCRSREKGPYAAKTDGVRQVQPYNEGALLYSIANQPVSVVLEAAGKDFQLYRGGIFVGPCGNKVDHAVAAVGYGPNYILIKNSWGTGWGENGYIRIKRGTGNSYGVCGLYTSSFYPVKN
smiles,measurement,setting,value
Nc1ncnc2c1c(-c1ccc(Oc3ccccc3)cc1)cn2C1CCCC1,outcome,[1],inactive
same,Potency,[2],1.64 µM (active)
same,Potency,[3],2.59 µM (active)
CC(C)NC[C@H](O)COc1cccc2ccccc12,outcome,[4],inactive
N#Cc1cc([N+](=O)[O-])c2sc(C(N)=O)[n+]([O-])c2c1,Potency,[2],8.2 µM (active)
same,Potency,[3],10.3 µM (active)
COc1cc(/C=C(\C#N)C(=O)c2ccc(O)c(O)c2)cc(I)c1O,activity,[5],13.9%
same,Potency,[6],24.3 µM (active)
same,activity,[7],-5.85%
same,activity,[8],1.08%
CC(C)[C@@H]1CC[C@@H](C)C[C@@H]1P(=O)(c1ccccc1)c1ccccc1,Potency,[9],inactive
same,Potency,[10],inactive
same,Potency,Papain (Carica papaya),inactive
NCCC1CCCC(CCN)N1 (stereo unspecified),Potency,[9],inactive
same,Potency,[10],inactive
same,Potency,Papain (Carica papaya),inactive
c1ccc(CN2CCC3(CCCc4ccccc43)CC2)cc1,Potency,[9],inactive
same,Potency,[10],inactive
same,Potency,Papain (Carica papaya),inactive
OCC1NCC(O)C(O)C1O (stereo unspecified),Potency,[9],inactive
same,Potency,[10],inactive
same,Potency,Papain (Carica papaya),inactive
O=C(c1ccc2c(c1)OCCO2)N1CCCCC1,Potency,[9],inactive
same,Potency,[10],inactive
same,Potency,Papain (Carica papaya),inactive
CCCn1c(=O)c2c(ncn2C)n(CCC)c1=O,Potency,[9],inactive
same,Potency,[10],inactive
same,Potency,Papain (Carica papaya),inactive
CC(=O)NNC(=O)N1Cc2ccccc2Oc2ccc(Cl)cc21,Potency,[9],inactive
same,Potency,[10],inactive
same,Potency,Papain (Carica papaya),inactive
c1ccc2c(c1)CC(N1CCN(c3cccc4c3OCCO4)CC1)C2,Potency,[9],inactive
same,Potency,[10],inactive
same,Potency,Papain (Carica papaya),inactive
N[C@H](C(=O)O)c1cc(O)cc(O)c1,Potency,[9],inactive
same,Potency,[10],inactive
same,Potency,Papain (Carica papaya),inactive
N[C@@H](CCCC(=O)O)C(=O)O,Potency,[9],inactive
same,Potency,[10],inactive
same,Potency,Papain (Carica papaya),inactive
CC(C)Cn1c(=O)n(C)c(=O)c2[nH]cnc21,Potency,[9],inactive
same,Potency,[10],inactive
same,Potency,Papain (Carica papaya),inactive
CCN(CC)CCOC(=O)c1cc(Cl)c(N)cc1OC,Potency,[9],inactive
same,Potency,[10],inactive
same,Potency,Papain (Carica papaya),inactive
